This is one part of a sample in which hits are shown more often than they occur.
PD-1 reversal = activators reversing PD-1 mediated T-cell inhibition | activation, % (no concentration beside the values) | 29,000 tested, under 10 active | AID 2316 | primary human CD4 T cells, PD-L1 beads, CellTiter-Glo 96 h; call rule not given here;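 also: 0% = median vehicle wells and 100% = positive control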
STK33 kin inh = inhibitors of human STK33 kinase. ADP-Glo luminescence, MBP substrate. inhibition, % at 12.5 µM. 27,000 compounds, 0.44% hits. AID 2322; in the data active = inhibition above about 20%
Target sequence (Q9BYT3 whole entry, looked up): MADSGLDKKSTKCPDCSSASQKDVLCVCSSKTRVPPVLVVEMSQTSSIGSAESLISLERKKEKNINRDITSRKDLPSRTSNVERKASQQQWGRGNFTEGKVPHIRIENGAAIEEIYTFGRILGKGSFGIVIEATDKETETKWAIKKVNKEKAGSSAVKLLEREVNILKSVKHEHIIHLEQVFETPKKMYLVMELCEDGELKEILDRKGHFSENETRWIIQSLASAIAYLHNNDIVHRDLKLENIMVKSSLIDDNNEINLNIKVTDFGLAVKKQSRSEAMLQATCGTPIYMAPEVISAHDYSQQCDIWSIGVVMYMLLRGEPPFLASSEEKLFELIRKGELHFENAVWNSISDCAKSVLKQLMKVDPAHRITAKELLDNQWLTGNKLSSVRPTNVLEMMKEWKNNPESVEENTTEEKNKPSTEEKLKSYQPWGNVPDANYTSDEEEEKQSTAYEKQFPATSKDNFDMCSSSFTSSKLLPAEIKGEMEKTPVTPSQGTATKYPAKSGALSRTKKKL
NOMO-1 viab = STK33 inhibitor candidate reducing NOMO-1 cell viability; NOMO-1 AML viability, CellTiter-Glo luminescence, 72 h; inhibition, % (no concentration beside the values); 37,000 compounds, 7.5% hits; in the data active = inhibition above about 80%
The depositor's hits bear a star; ? = inconclusive; · = not tested or not shown.

SMILES | PD-1 reversal | STK33 kin inh | NOMO-1 viab
COc1ccc(-n2c(SCC(=O)Nc3ccc(Cl)cc3Cl)nnc2-c2ccccc2)cc1 | -1.2 | -2.8 | 16.0
C[C@H]1CN([C@@H](C)CO)C(=O)Cc2cc(NC(=O)c3ccncc3)ccc2O[C@H]1CN(C)Cc1ccc(C(=O)Nc2ccccc2N)cc1 | -3.1 | · | 126.0*
C[C@H]1CN([C@@H](C)CO)C(=O)c2cc(NS(=O)(=O)c3ccc(F)cc3)ccc2O[C@H]1CN(C)Cc1ccc(-c2ccccc2)cc1 | -1.8 | 2.2 | 45.4
C[C@H]1CN([C@@H](C)CO)C(=O)Cc2cc(NS(=O)(=O)c3ccc(Cl)cc3)ccc2O[C@H]1CN(C)Cc1ccc2c(c1)OCO2 | · | -4.0 | 29.5
COc1ccccc1NC(=O)CSc1n[nH]c(-c2ccncc2)n1 | 2.3 | 7.6 | 14.1
C[C@@H]1CN([C@@H](C)CO)C(=O)c2cc(NC(=O)Cc3cn(C)c4ccccc34)ccc2O[C@@H]1CN(C)Cc1ccc(C(F)(F)F)cc1 | -1.1 | · | 106.0*
Cc1sc(NC(=O)COc2ccc3c(C)cc(=O)oc3c2)c(C#N)c1C | · | 0.8 | 11.3
Cc1c(C)c(C)c(CSC2CC(=O)N(c3ccccc3)C2=O)c(C)c1C (stereo unspecified) | 0.4 | · | 4.9
C[C@@H]1CN([C@H](C)CO)C(=O)Cc2cc(NS(=O)(=O)c3cccs3)ccc2O[C@@H]1CN(C)Cc1ccc(-c2ccccc2)cc1 | -2.0 | -0.8 | 34.0
Cc1ccc(-c2nc3ncccc3o2)cc1NC(=O)COc1cc(Cl)c(Cl)cc1Cl | · | 4.9 | 74.5
COc1ccc(-c2nnc(SCC(N)=O)n2C)cc1OC | 1.1 | 4.3 | -4.3
C[C@@H]1CN([C@H](C)CO)C(=O)c2cccc(NC(=O)Nc3ccccc3)c2O[C@@H]1CN(C)C(=O)Nc1ccc(C(F)(F)F)cc1 | -1.2 | · | 16.1
C[C@@H]1CCCCO[C@@H](CN(C)Cc2ccc(Cl)c(Cl)c2)[C@@H](C)CN([C@H](C)CO)C(=O)c2cc(NS(=O)(=O)c3cccs3)ccc2O1 | · | 4.7 | 118.3*
C[C@H](CO)N1C[C@H](C)[C@H](CN(C)C(=O)Nc2ccc3c(c2)OCO3)Oc2ccc(NC(=O)Nc3ccc(C(F)(F)F)cc3)cc2C1=O | -1.7 | -0.7 | 99.0*
CS(=O)(=O)CCC(C(=O)Nc1cccc2ncccc12)N1C(=O)c2cc(Cl)c(Cl)cc2C1=O (stereo unspecified) | 0.8 | 0.4 | 13.4
C[C@@H]1CN([C@H](C)CO)C(=O)Cc2cc(NC(=O)CCCCCC(=O)Nc3ccccc3N)ccc2O[C@@H]1CN(C)Cc1ccc(Oc2ccccc2)cc1 | -0.9 | · | 127.7*
CC(C)c1ccc(NC(=O)CSc2nnc(-c3ccc(Br)cc3)n2C)cc1 | 1.0 | -0.6 | -13.5
CC(=O)N[C@@H](Cc1c[nH]c2ccccc12)C(N)=O | · | -1.3 | 16.8
C=CCNC(=O)CSc1nccc(-c2sc3sc(Br)c(C)c3c2C)n1 | -0.6 | 12.1 | 109.6*
COc1c(OC)c(O)c2c(=O)c(O)c(-c3ccccc3)oc2c1OC | 1.0 | -0.2 | 57.6
O=c1cc(CSc2nc3sc4c(c3c(=O)n2Cc2ccco2)CCC4)[nH][nH]1 | -0.5 | -1.9 | 15.9
O=C(NCCCCCNC(=O)/C(Cc1ccccc1)=N/O)OCc1ccccc1 | · | -1.8 | ·
C[C@@H]1CN([C@H](C)CO)C(=O)c2cc(NC(=O)Cc3cn(C)c4ccccc34)ccc2O[C@H]1CN(C)Cc1ccccc1 | · | · | 52.9
C[C@H]1CN([C@@H](C)CO)C(=O)Cc2cc(NS(=O)(=O)c3ccccc3)ccc2O[C@@H]1CN(C)Cc1ccc(Cl)c(Cl)c1 | · | · | 122.4*
COc1ccccc1NC(=O)Cn1nnc(-c2cccs2)n1 | 0.4 | 0.0 | 3.1
SMILES | PD-1 reversal | STK33 kin inh | NOMO-1 viab
C[C@@H]1CN([C@H](C)CO)C(=O)c2cc(NC(=O)Nc3ccc(F)cc3)ccc2O[C@H]1CN(C)Cc1ccc(-c2ccccc2)cc1 | -11.3 | · | 126.1*
Cc1ccc(NC(=O)CSc2nnc(-c3ccc([N+](=O)[O-])cc3)n2-c2ccccc2)cc1C | -6.6 | -4.0 | 43.9
COc1cc(C[C@H]2C(=O)OC[C@@H]2Cc2ccc(OC)c(OC)c2)ccc1O | · | -6.8 | ·
COc1ccc(CN(C)C[C@@H]2Oc3c(NC(=O)Nc4ccc(C(F)(F)F)cc4)cccc3C(=O)N([C@H](C)CO)C[C@H]2C)cc1 | -6.1 | · | 104.5*
C[C@H](CO)N1C[C@H](C)[C@H](CN(C)Cc2ccc(Cl)c(Cl)c2)Oc2c(NC(=O)C3CC3)cccc2C1=O | -1.0 | · | 4.4
CC(C)NC(=O)Nc1cccc2c1O[C@H](CN(C)Cc1ccc(C(F)(F)F)cc1)[C@@H](C)CN([C@@H](C)CO)C2=O | -1.6 | · | 47.6
COc1ccc(S(=O)(=O)N(C)C[C@@H]2Oc3c(NC(=O)Nc4ccc(C(F)(F)F)cc4)cccc3C(=O)N([C@@H](C)CO)C[C@H]2C)cc1 | 0.5 | · | 21.0
Cc1ccc(S(=O)(=O)Nc2cccc3c2O[C@H](CN(C)Cc2ccc(C(=O)Nc4ccccc4N)cc2)[C@@H](C)CN([C@@H](C)CO)C3=O)cc1 | -1.4 | · | 120.7*
C[C@@H]1CN([C@H](C)CO)C(=O)c2cc(NC(=O)Nc3ccc(F)cc3)ccc2O[C@H]1CN(C)Cc1ccc(C(F)(F)F)cc1 | -9.9 | 0.6 | 117.3*
COc1ccc(S(=O)(=O)Nc2ccc3c(c2)C(=O)N([C@H](C)CO)C[C@H](C)[C@H](CN(C)S(=O)(=O)c2ccc(OC)cc2)OCCCC[C@@H](C)O3)cc1 | 0.1 | 3.5 | 38.3
Cc1ccc(S(=O)(=O)N(C)C[C@H]2OCCCC[C@@H](C)Oc3ccc(NS(=O)(=O)c4ccc(Cl)cc4)cc3C(=O)N([C@H](C)CO)C[C@@H]2C)cc1 | · | 3.1 | ?
CCCN1CC=C2C(C#N)(C#N)C(N)=C(C#N)C(c3ccc(OCC(N)=O)cc3)C2(C)C1 (stereo unspecified) | 0.9 | · | ?
CCOC(=O)c1ccccc1NC(=O)CN1C(=O)c2cccc3cccc1c23 | -2.0 | 2.7 | 12.3
C[C@H](CO)N1C[C@H](C)[C@H](CN(C)Cc2ccc(Oc3ccccc3)cc2)Oc2ccc(NC(=O)Nc3ccc(F)cc3)cc2C1=O | 0.5 | · | 66.5
CC(=O)c1ccc(NC(=O)CSc2nc3cc(C)c(C)cc3[nH]2)cc1 | -1.9 | -1.7 | 8.1
COc1ccc(CN(C)C[C@H]2Oc3c(NC(=O)Nc4ccc(C(F)(F)F)cc4)cccc3C(=O)N([C@H](C)CO)C[C@@H]2C)cc1 | -6.1 | · | 94.3*
Cc1ccc(OCCSCc2nc3ccccc3[nH]2)cc1 | -2.6 | -0.4 | 40.0
Cc1c(Br)sc2sc(-c3ccnc(SCC(=O)NC(C)C)n3)c(C)c12 | 0.2 | · | 114.9*
O=C(COc1ccccc1Cl)Nc1ccc(C(=O)Nc2ccccc2C(=O)O)cc1 | · | -0.3 | -26.8
C[C@@H]1CN([C@@H](C)CO)C(=O)Cc2cc(NC(=O)Nc3cccc4ccccc34)ccc2O[C@@H]1CN(C)Cc1ccncc1 | -5.0 | -0.4 | 82.0*
CC(C)(C)SC(=O)c1cccnc1SCCS(=O)(=O)c1cccc(C(F)(F)F)c1 | 0.8 | · | 32.1
C[C@@H]1CN([C@H](C)CO)C(=O)c2cccc(NC(=O)CCCCCC(=O)Nc3ccccc3N)c2O[C@@H]1CN(C)Cc1ccc(C(F)(F)F)cc1 | 1.1 | · | 114.6*

Screens as filed in PubChem.
